The results in this text go back to PubChem BioAssay.

As a reminder, the inhibition is the drop in the measured response relative to a control, in per cent.

A number with no mark means an inactive call. For some of these results: Measured potencies and affinities stand elsewhere. Calls of active or inactive are those of the source. Unless noted, the rule behind the calls is not given here.

Assay [1] is described as follows: antimalarial activity against Dd2 strain (AID 2302;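 active = growth inhibition above 50% at the single 2 µM test dose, taken to imply half-maximal potency below 2 µM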;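 note: 0% = DMSO untreated growth and 100% = chloroquine plus artemisinin killed control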). As to conditions: P. falciparum Dd2 in RBCs, LDH growth readout, 72 h; at 2 µM; stronger effect = higher value.
Assay [2] in a line: HepG2 cytotoxicity, primary screen, cytotoxicity control for P. falciparum antimalarial project, cell-based, ATP luminescence (AID 2303;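 active = inhibition above 50%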;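 note: 0% = DMSO wells and 100% = digitonin-killed cells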). The conditions noted are these: HepG2 viability, 24-48 h, at 10 µM, stronger effect = higher value.
Assay [3] addresses L-lactate dehydrogenase (Plasmodium falciparum (isolate CDC / Honduras)) (UniProt Q27743). The experiment in a line: PfLDH activity inhibition – cell lysate, 3D7 strain, counter-screen for P. falciparum growth inhibition project (AID 2304).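 Note: 0% = vehicle and 100% = reference inhibitor.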 As to conditions: P. falciparum 3D7 crude extract, LDH APAD/NBT absorbance; at 2 µM; stronger effect = higher value. For orientation: Counterscreens check selectivity or assay interference.

The nature of assay [4]: inhibition of 3D7 malaria parasite growth – strain 3D7 (AID 2306).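 Note: 0% = DMSO wells and 100% = chloroquine plus artemisinin control wells.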 The conditions noted are these: P. falciparum 3D7 erythrocytic growth, LDH absorbance, 72 h; at 2 µM; stronger effect = higher value.
For assay [5], the target named is Calcium-dependent protein kinase 1 (Plasmodium falciparum (isolate 3D7)) (UniProt P62344). The experiment in a line: PfCDPK1 kinase inhibitors, biochemical, TCAMS library (AID 1159585; cut-off not given, nearly all actives have IC50 up to about 0.98 µM;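 note: inhibitors leave more ATP so luminescence rises with inhibition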). The conditions noted are these: recombinant PfCDPK1, Kinase-Glo ATP depletion luminescence. Background: In Kinase-Glo more light means more ATP remaining.
In assay [6] the target is Plasmodium falciparum protein kinase 6 (PK6, PF3D7_1337100) (UniProt Q8IDW1). The experiment in a line: PfPK6 kinase inhibitors, biochemical, TCAMS library (AID 1159586). As to conditions: recombinant PfPK6, Kinase-Glo ATP depletion luminescence.
Assay [7] concerns the target Protein kinase 7 (PK7), Plasmodium falciparum 3D7 (PF3D7_0213400) (UniProt Q7YTF7). The assay is described as follows: inhibition of Plasmodium PK7 catalytic activity – biochemical, TCAMS antimalarial set, Kinase-Glo luminescence (AID 1159587). The conditions noted are these: recombinant PfPK7, Kinase-Glo ATP depletion luminescence.
For assay [8], the target named is Calcium-dependent protein kinase 4 (Plasmodium falciparum (isolate 3D7)) (UniProt Q8IBS5). The assay is described as follows: PfCDPK4 kinase inhibitors, biochemical, TCAMS library (AID 1159588; cut-off not given, nearly all actives have IC50 up to about 0.91 µM). As to conditions: recombinant PfCDPK4, Kinase-Glo ATP depletion luminescence.
Sequence of Calcium-dependent protein kinase 4 (Plasmodium falciparum (isolate 3D7)) (Q8IBS5 whole entry, looked up): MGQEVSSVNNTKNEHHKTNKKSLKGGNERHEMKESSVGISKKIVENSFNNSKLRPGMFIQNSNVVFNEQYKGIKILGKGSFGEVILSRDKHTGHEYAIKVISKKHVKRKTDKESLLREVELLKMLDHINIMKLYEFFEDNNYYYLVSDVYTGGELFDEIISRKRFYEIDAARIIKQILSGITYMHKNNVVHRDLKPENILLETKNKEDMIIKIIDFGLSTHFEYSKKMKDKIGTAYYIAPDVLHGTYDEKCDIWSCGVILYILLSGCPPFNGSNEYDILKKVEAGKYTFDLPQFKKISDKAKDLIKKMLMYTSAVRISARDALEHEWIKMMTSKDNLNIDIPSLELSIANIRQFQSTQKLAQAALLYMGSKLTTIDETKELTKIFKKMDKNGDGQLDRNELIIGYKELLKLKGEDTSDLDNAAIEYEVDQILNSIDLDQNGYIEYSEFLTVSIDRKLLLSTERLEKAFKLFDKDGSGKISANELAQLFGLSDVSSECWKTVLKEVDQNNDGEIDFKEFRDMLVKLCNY

Sequence of Calcium-dependent protein kinase 1 (Plasmodium falciparum (isolate 3D7)) (P62344 whole entry, looked up): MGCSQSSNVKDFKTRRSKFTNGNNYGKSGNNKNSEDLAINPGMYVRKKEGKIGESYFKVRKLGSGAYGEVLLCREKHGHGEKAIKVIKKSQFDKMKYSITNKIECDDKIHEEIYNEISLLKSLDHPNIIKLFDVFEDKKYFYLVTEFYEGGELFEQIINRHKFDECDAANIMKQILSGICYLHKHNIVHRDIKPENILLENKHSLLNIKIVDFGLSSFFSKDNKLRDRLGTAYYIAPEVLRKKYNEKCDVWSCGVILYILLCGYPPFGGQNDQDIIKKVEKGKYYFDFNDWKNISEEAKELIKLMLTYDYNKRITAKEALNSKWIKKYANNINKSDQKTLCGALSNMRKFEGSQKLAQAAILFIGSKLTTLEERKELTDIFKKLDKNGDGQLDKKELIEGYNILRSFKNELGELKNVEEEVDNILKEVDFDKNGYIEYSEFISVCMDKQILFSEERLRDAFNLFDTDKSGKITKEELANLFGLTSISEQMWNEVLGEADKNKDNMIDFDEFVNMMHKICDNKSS
Sequence of L-lactate dehydrogenase (Plasmodium falciparum (isolate CDC / Honduras)) (Q27743 whole entry, looked up): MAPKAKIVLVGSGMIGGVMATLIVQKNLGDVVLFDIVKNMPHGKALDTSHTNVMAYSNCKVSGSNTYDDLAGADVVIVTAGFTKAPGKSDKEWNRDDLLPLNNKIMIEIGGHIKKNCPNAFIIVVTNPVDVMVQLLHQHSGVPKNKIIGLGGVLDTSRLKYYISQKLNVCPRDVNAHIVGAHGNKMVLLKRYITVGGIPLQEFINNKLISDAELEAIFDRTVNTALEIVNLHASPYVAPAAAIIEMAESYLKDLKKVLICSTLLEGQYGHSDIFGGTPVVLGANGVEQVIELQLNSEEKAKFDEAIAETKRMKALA
Sequence of Plasmodium falciparum protein kinase 6 (PK6, PF3D7_1337100) (Q8IDW1 1-305): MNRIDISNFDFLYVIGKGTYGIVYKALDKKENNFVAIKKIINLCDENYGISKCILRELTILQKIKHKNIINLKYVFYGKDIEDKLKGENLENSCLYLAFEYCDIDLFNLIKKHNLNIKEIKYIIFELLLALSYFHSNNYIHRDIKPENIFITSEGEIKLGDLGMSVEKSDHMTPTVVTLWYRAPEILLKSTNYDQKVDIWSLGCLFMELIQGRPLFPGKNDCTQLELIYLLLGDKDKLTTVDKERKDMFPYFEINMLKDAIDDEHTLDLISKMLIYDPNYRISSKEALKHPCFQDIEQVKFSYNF
Sequence of Protein kinase 7 (PK7), Plasmodium falciparum 3D7 (PF3D7_0213400) (Q7YTF7 1-343): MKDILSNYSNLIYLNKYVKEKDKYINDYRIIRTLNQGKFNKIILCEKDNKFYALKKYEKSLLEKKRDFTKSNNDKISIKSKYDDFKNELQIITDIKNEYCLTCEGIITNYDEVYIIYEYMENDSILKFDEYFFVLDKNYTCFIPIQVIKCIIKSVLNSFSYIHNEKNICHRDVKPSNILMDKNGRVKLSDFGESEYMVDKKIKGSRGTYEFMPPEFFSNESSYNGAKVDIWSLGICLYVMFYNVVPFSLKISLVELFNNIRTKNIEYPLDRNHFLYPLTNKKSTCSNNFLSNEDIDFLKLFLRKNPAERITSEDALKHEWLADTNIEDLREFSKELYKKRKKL

Regarding `COc1ccc(Nc2nccc(N3CCC(NS(=O)(=O)c4ccc(NC(C)=O)cc4)C3)n2)cc1` (stereo not given), the growth inhibition is 16% in assay [1] and 100% (active) in assay [4]. For the same molecule, the inhibition in assay [2] is 3%; in assay [3] it was -2%. Moreover, the result in assay [5], in assay [6], in assay [7] and in assay [8] was inactive.
For the molecule `CC(Nc1nc(Nc2ccc(F)cc2)nc(SCC(N)=O)n1)c1ccccc1` (stereo not given), the figures for the growth inhibition in assay [1] and in assay [4] were 87% (active) and 90% (active), respectively. Further, the results for the inhibition in assay [2] and in assay [3] were 14% and -2%, respectively. The result in assay [5], in assay [6], in assay [7] and in assay [8] was inactive.
In the case of `Cc1cccc2[nH]c(-c3cccc(-c4ccc(NC(=O)C(C)C(=O)NC(C)C)cc4)c3)nc12` (stereo not given), the figures for the growth inhibition in assay [1] and in assay [4] were 26% and 85% (active), respectively. Besides, the inhibition was 13% in assay [2] and -3% in assay [3]. The outcome in assay [5], in assay [6], in assay [7] and in assay [8] was inactive.
In the case of `O=C(/C=C/c1ccc(Cl)c(Cl)c1)NCCCCCCN1CCCN(C(=O)Nc2ccc(Cl)c(C(F)(F)F)c2)CC1`, the results for the growth inhibition in assay [1] and in assay [4] were 24% and 101% (active), respectively. In addition, the figures for the inhibition in assay [2] and in assay [3] were 25% and -4%, respectively. Besides, the outcome in assay [5], in assay [6], in assay [7] and in assay [8] was inactive.
For `CCN(CC)CC(O)Cc1c2ccc([N+](=O)[O-])cc2nc2cc(OC)c(OC)cc12` (stereo not given), the growth inhibition in assay [1] is 37%; in assay [4] it was 100% (active). Moreover, the inhibition in assay [2] is 41%; in assay [3], -6%. In addition, the outcome in assay [5], in assay [6], in assay [7] and in assay [8] was inactive.
Regarding `COc1cc(Cc2cnc(N)nc2N)ccc1OCc1cccc(Oc2ccccc2)c1`, the values for the growth inhibition in assay [1] and in assay [4] were 21% and 84% (active), respectively. The results for the inhibition in assay [2] and in assay [3] were 18% and 0%, respectively. Also, the result in assay [5], in assay [6], in assay [7] and in assay [8] was inactive.
On to `O=[N+]([O-])c1cccc(CNC2CCN(Cc3ccc(C(F)(F)F)cc3)CC2)c1`, for which the growth inhibition in assay [1] was 28%; in assay [4] it was 99% (active). The figures for the inhibition in assay [2] and in assay [3] were 0% and 1%, respectively. The outcome in assay [5], in assay [6], in assay [7] and in assay [8] was inactive.
For `O=C(/C=C/c1ccc(Cl)c(Cl)c1)NCCCCN1CCCN(C(=O)Nc2ccc(Cl)c(Cl)c2)CC1`, the values for the growth inhibition in assay [1] and in assay [4] were 1% and 96% (active), respectively. Moreover, the inhibition in assay [2] is 22%; in assay [3] it was 3%. Also, the outcome in assay [5], in assay [6], in assay [7] and in assay [8] was inactive.
With `COc1ccc(-c2cn3c(C(=O)Nc4ccccc4Cl)c(-c4ccccc4)c4c3n2CCCC4)cc1`, the figures for the growth inhibition in assay [1] and in assay [4] were 1% and 100% (active), respectively. Moreover, the inhibition in assay [2] is 7%; in assay [3] it was -4%. The result in assay [5], in assay [6], in assay [7] and in assay [8] was inactive.
Turning to `COC(=O)C(NC(=O)c1ccc(-c2ccc(-c3nc4ccccc4[nH]3)s2)cc1)c1ccc(O)cc1` (stereo not given), the growth inhibition in assay [1] is 49%; in assay [4] it was 83% (active). Also, the figures for the inhibition in assay [2] and in assay [3] were 99% (active) and 3%, respectively. The result in assay [5], in assay [6], in assay [7] and in assay [8] was inactive.
For the molecule `Nc1ccc2[nH]cc(C3CCN(CC4CCC(NC(=O)/C=C/c5ccc(Cl)c(Cl)c5)CC4)CC3)c2n1` (stereo not given), the figures for the growth inhibition in assay [1] and in assay [4] were 93% (active) and 100% (active), respectively. The inhibition in assay [2] is 18%; in assay [3], 1%. The outcome in assay [5], in assay [6], in assay [7] and in assay [8] was inactive.
As to `Cc1[nH]c(C)c(-c2ccc(OCCSc3ccncc3)cc2)c(=O)c1Br`, the growth inhibition in assay [1] and in assay [4] was 95% (active) each time. The inhibition in assay [2] and in assay [3] was -6% each time. Further, the outcome in assay [5], in assay [6], in assay [7] and in assay [8] was inactive.
Take `C=C[C@]1(C)C[C@@H](OC(=O)NC(=O)CCCS(=O)(=O)c2nnc(C)s2)[C@]2(C)[C@H](C)CC[C@]3(CCC(=O)[C@H]32)[C@@H](C)[C@@H]1O`: the results for the growth inhibition in assay [1] and in assay [4] were 97% (active) and 94% (active), respectively. In addition, the inhibition was -9% in assay [2] and -7% in assay [3]. In addition, the outcome in assay [5], in assay [6], in assay [7] and in assay [8] was inactive.
In the case of `COc1cc(C(=O)N2N=C(c3c(-c4ccccc4)c4cc(Br)ccc4[nH]c3=O)CC2c2cccc([N+](=O)[O-])c2)cc(OC)c1OC` (stereo not given), the growth inhibition in assay [1] was 95% (active); in assay [4], 93% (active). The values for the inhibition in assay [2] and in assay [3] were 1% and 4%, respectively. The result in assay [5], in assay [6], in assay [7] and in assay [8] was inactive.
For `O=C(CCc1cnc[nH]1)Nc1ccc(-c2ccc(-c3nc4ccccc4[nH]3)cc2)cc1`, the growth inhibition was 70% (active) in assay [1] and 98% (active) in assay [4]. The inhibition was 46% in assay [2] and 0% in assay [3]. For the same molecule, the result in assay [5], in assay [6], in assay [7] and in assay [8] was inactive.
In the case of `CCCNc1nc(NCc2c(C)cccc2C)nc(NC(C)(C)C)n1`, the growth inhibition in assay [1] was 89% (active); in assay [4], 91% (active). Besides, the values for the inhibition in assay [2] and in assay [3] were 15% and 2%, respectively. In addition, the result in assay [5], in assay [6], in assay [7] and in assay [8] was inactive.
On to `CN1CC[C@@H](Oc2cc(Nc3nc(-c4ccc(C#N)cc4)cs3)ccc2Cl)C1`, for which the values for the growth inhibition in assay [1] and in assay [4] were 24% and 99% (active), respectively. In addition, the results for the inhibition in assay [2] and in assay [3] were 12% and -1%, respectively. The outcome in assay [5], in assay [6], in assay [7] and in assay [8] was inactive.
`CC(C)CNC(=O)c1cncc(-c2ccc(CNC3Cc4ccccc4C3)cc2)c1`: the values for the growth inhibition in assay [1] and in assay [4] were 37% and 99% (active), respectively. For the same molecule, the inhibition in assay [2] was 5%; in assay [3], 0%. Further, the outcome in assay [5], in assay [6], in assay [7] and in assay [8] was inactive.
As for `O=C(NCC1CC1)C1CCN(C(c2ccc(Cl)cc2)c2ccc(Cl)cc2)CC1`, the growth inhibition in assay [1] was 95% (active); in assay [4] it was 99% (active). In addition, the inhibition is 3% in assay [2] and 1% in assay [3]. Also, the result in assay [5], in assay [6], in assay [7] and in assay [8] was inactive.
For the molecule `COc1ccc(C=NNc2cc(C)nc3ccc(C)cc23)c2ccccc12`, the growth inhibition in assay [1] was 55% (active); in assay [4], 94% (active). Also, the inhibition in assay [2] is 28%; in assay [3], 4%. The outcome in assay [5], in assay [6], in assay [7] and in assay [8] was inactive.
